Laboratory results as given in PubChem BioAssay (EPA / NIEHS).
The source made the active and inactive calls. Rule for the calls: active = hit-call score of the fitted dose curve at least 0.9, where 1 is the maximum; inactive = score below 0.9.

Tests used:
[1] = ATG_E_Box_CIS: Attagene CIS-FACTORIAL HepG2 Assay for human Enhancer Box (E-box) (AID 2282936); conditions: HepG2 E-box cis-reporter transcription, actives raise or lower the signal
Summary of the method: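 E-box-driven reporter transcripts measured in transiently transfected HepG2 after 24 h exposure: RNA reverse-transcribed, PCR-amplified, fluorescently labelled, digested and resolved by capillary electrophoresis. Gain or loss relative to DMSO.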

[2] = ATG_M_61_CIS: Attagene CIS-FACTORIAL HepG2 Assay for M61 Transcription Factor (Internal Marker) (AID 2282937); conditions: HepG2 Attagene CIS-FACTORIAL M61 internal marker reporter; actives raise or lower the signal
Summary of the method: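 Cells were transfected with reporter units under cis-regulatory promoters, treated with chemicals for 24 h, then lysed for RNA. Reporter transcripts were quantified by RT-PCR and capillary electrophoresis, and activity was fitted bidirectionally against DMSO.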

[3] = ATG_EGR_CIS: Attagene CIS-FACTORIAL HepG2 Assay for human Early Growth Response 1 (EGR1) (AID 2282938); conditions: HepG2 Attagene CIS-FACTORIAL EGR reporter mRNA; actives raise or lower the signal
Summary of the method: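 Endogenous TF activity in HepG2 liver cells was gauged through cis-promoter reporter constructs transiently transfected. After 24 h dosing, reporter mRNA was quantified by RT-PCR and capillary electrophoresis, and curves fitted in both directions versus DMSO.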

[4] = ATG_M_19_CIS: Attagene CIS-FACTORIAL HepG2 Assay for M19 Transcription Factor (Internal Marker) (AID 2282939); conditions: HepG2 Attagene CIS-FACTORIAL M19 internal marker reporter; actives raise or lower the signal
Summary of the method: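 Transfect HepG2 with MRTU reporter library → dose chemical, 24 h → isolate total RNA, reverse-transcribe with oligo(dT) → PCR, 6-FAM label, HpaI cut (2 h, 37 C) → capillary electrophoresis. Bidirectional fit vs DMSO.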

[5] = ATG_Ets_CIS: Attagene CIS-FACTORIAL HepG2 Assay for human Erythroblast Transformation Specific (ETS) (AID 2282941); conditions: HepG2 ETS cis-reporter transcription, actives raise or lower the signal
Summary of the method: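 Bidirectional fit versus DMSO of reporter mRNA signal, detected by RT-PCR and capillary electrophoresis in HepG2 cells transiently transfected with cis-element reporters and dosed 24 h.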

[6] = biological target: Hepatocyte nuclear factor 3-beta (Homo sapiens) (UniProt Q9Y261); assay: ATG_FoxA2_CIS: Attagene CIS-FACTORIAL HepG2 Assay for human Forkhead box A2 (FOXA2) (AID 2282942); conditions: HepG2 cis-reporter transcription factor activity, 24 h; actives raise or lower the signal
Summary of the method: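 Endogenous transcription factor activity was read in HepG2 cells carrying transiently transfected cis-promoter reporter units. After 24 h dosing, reporter mRNA was quantified by RT-PCR and capillary electrophoresis, and values fitted bidirectionally versus DMSO.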

[7] = ATG_GATA_CIS: Attagene CIS-FACTORIAL HepG2 Assay for human GATA Binding Protein (AID 2282944); conditions: HepG2 GATA cis-element reporter, Attagene multiplex mRNA; actives raise or lower the signal
Summary of the method: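 Transient MRTU transfection, HepG2, 24 h compound exposure. Total RNA → oligo(dT) RT → PCR → 6-FAM primer extension → HpaI cut → CE. Bidirectional fit vs DMSO.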

[8] = ATG_GLI_CIS: Attagene CIS-FACTORIAL HepG2 Assay for human Zinc Finger Protein GLI1 (AID 2282945); conditions: HepG2, Attagene cis-factorial reporter mRNA, GLI element; actives raise or lower the signal
Summary of the method: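 Bidirectional curve fits relative to DMSO, using reporter mRNA levels from RT-PCR plus capillary electrophoresis. Cells were HepG2 transiently carrying cis-regulated reporter constructs, harvested 24 h after dosing.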

[9] = ATG_ISRE_CIS: Attagene CIS-FACTORIAL HepG2 Assay for human Interferon Regulatory Factor 1 (IRF1) binding to an Interferon-Stimulated Response Element (ISRE) (AID 2282948); conditions: HepG2 ISRE cis-reporter (Attagene), mRNA transcription readout; actives raise or lower the signal
Summary of the method: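 Uses HepG2 liver cells transfected with cis-regulated reporters and measures mRNA 24 h post-dosing through RT-PCR, primer-extension labelling and capillary electrophoresis, with DMSO as negative control.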

[10] = ATG_M_32_CIS: Attagene CIS-FACTORIAL HepG2 Assay for M32 Transcription Factor (Internal Marker) (AID 2282949); conditions: HepG2 Attagene cis-factorial M32 reporter, mRNA; actives raise or lower the signal;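 note: background control marker of the multiplexed CIS panel rather than a real target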
Summary of the method: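 HepG2 human liver cells transiently transfected with cis-promoter-driven multiple reporter transcription units, dosed 24 h. Reporter mRNA quantified by RT-PCR, FAM-labelled primer extension, HpaI digest and capillary electrophoresis; bidirectional fit versus DMSO baseline.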

[11] = ATG_M_06_CIS: Attagene CIS-FACTORIAL HepG2 Assay for M06 Transcription Factor (Internal Marker) (AID 2282950); conditions: HepG2 Attagene CIS-FACTORIAL M06 internal marker reporter; actives raise or lower the signal
Summary of the method: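 Read-out is fluorescence of labelled reporter cDNA fragments resolved by capillary electrophoresis after RT-PCR. Cells: HepG2 carrying transfected cis-promoter reporter units, treated 24 h. Gain or loss of signal fitted relative to DMSO.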

[12] = biological target: Hypoxia-inducible factor 1-alpha (Homo sapiens) (UniProt Q16665); assay: ATG_HIF1a_CIS: Attagene CIS-FACTORIAL HepG2 Assay for human Hypoxia Inducible Factor 1 (HIF1A) (AID 2282951); conditions: HepG2 Attagene cis-factorial HIF1a reporter transcription; actives raise or lower the signal
Summary of the method: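 Measures endogenous transcription-factor activity through cis-regulated reporter mRNA in HepG2. Cells dosed 24 h; transcripts quantified by RT-PCR with 6-FAM-labelled products separated by capillary electrophoresis; DMSO serves as negative control.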

[13] = biological target: Hepatocyte nuclear factor 6 (Homo sapiens) (UniProt Q9UBC0); assay: ATG_HNF6_CIS: Attagene CIS-FACTORIAL HepG2 Assay for human Hepatocyte Nuclear Factor 6 (HNF6) (AID 2282952); conditions: HepG2 Attagene cis-factorial HNF6 reporter transcription; actives raise or lower the signal
Summary of the method: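 First, HepG2 cells were transfected with the multiplexed cis reporter library and dosed with chemical for 24 h. Next, RNA was reverse-transcribed, PCR-amplified and fluorescently labelled. Finally, HpaI-digested fragments were read by capillary electrophoresis.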

[14] = biological target: Heat shock factor protein 1 (Homo sapiens) (UniProt Q00613); assay: ATG_HSE_CIS: Attagene CIS-FACTORIAL HepG2 Assay for human Heat Shock Transcription Factor 1 (HSE) (AID 2282953); conditions: HepG2 HSE cis-reporter, Attagene RNA transcription; actives raise or lower the signal
Summary of the method: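 HepG2, transient MRTU transfection, cis-promoter reporters (endogenous TF activity). 24 h compound. RNA → oligo(dT) RT → PCR → 6-FAM primer extension → HpaI cut → CE. Bidirectional fit vs DMSO.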

[15] = ATG_MRE_CIS: Attagene CIS-FACTORIAL HepG2 Assay for human Metal Responsive Element (MRE) (AID 2282954); conditions: HepG2 MRE cis-reporter transcription, Attagene multiplex; actives raise or lower the signal
Summary of the method: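 Endogenous MRE-dependent transcription read as reporter mRNA in transiently transfected human HepG2 cells at 24 h. RNA reverse-transcribed, PCR-amplified, labelled and resolved by capillary electrophoresis; gain or loss relative to DMSO.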

[16] = ATG_PBREM_CIS: Attagene CIS-FACTORIAL HepG2 Assay for human Phenobarbital-responsive Enhancer Module (PBREM) (AID 2282955); conditions: HepG2 PBREM cis-reporter, Attagene multiplexed transcription; actives raise or lower the signal
Summary of the method: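 Fluorescence of labelled reporter cDNA fragments, resolved by capillary electrophoresis, gives mRNA induction in transfected HepG2 cells treated for 24 h; DMSO serves as negative control and baseline.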

[17] = ATG_FoxO_CIS: Attagene CIS-FACTORIAL HepG2 Assay for human Forkhead box O (FoxO) (AID 2282943); conditions: HepG2 Attagene cis-reporter, FoxO element, mRNA; actives raise or lower the signal
Summary of the method: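 HepG2, transient MRTU transfection (cis element, endogenous TFs). Dose 24 h. TriZol RNA → oligo(dT) RT → PCR → 6-FAM primer extension → HpaI cut → CE. Gain/loss vs DMSO.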

[18] = ATG_GRE_CIS: Attagene CIS-FACTORIAL HepG2 Assay for human Glucocorticoid Response Elements (GRE) (AID 2282947); conditions: HepG2 GRE cis-reporter, Attagene multiplex mRNA; actives raise or lower the signal
Summary of the method: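 Reporter transcripts read by RT-PCR with capillary electrophoresis fluorescence after a 24 h chemical exposure of HepG2 cells transiently transfected with multiple cis-element reporter units. Gain or loss fitted against DMSO.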

[19] = biological target: Bile acid receptor (Homo sapiens) (UniProt Q96RI1); assay: ATG_IR1_CIS: Attagene CIS-FACTORIAL HepG2 Assay for human Nuclear Receptor Subfamily 1 Group H Member 4 (NR1H4), IR1 submotif (AID 2282946); conditions: IR1 reporter transcription, actives raise or lower the signal
Summary of the method: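 HepG2 cells transiently transfected with multiplexed cis-element reporter units read endogenous transcription factor activity. After 24 h compound exposure, reporter mRNA was quantified by RT-PCR, fluorescent labelling, HpaI digestion and capillary electrophoresis; bidirectional fitting versus DMSO baseline.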

Measured: AC50

Bile acid receptor (Homo sapiens), sequence (Q96RI1 whole entry, looked up): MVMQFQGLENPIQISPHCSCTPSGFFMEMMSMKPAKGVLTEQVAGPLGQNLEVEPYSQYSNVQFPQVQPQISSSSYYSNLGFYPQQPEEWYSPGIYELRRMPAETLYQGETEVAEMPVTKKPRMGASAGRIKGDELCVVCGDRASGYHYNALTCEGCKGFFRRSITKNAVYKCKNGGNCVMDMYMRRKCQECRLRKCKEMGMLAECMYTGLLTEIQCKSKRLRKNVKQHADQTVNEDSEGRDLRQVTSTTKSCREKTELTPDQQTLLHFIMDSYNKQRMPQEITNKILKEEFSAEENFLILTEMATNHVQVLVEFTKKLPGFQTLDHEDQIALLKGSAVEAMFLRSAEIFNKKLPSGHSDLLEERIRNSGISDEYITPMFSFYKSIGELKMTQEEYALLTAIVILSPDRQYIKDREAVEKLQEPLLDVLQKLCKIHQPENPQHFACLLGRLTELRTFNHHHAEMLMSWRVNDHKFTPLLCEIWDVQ
Hypoxia-inducible factor 1-alpha (Homo sapiens), sequence (Q16665 whole entry, looked up): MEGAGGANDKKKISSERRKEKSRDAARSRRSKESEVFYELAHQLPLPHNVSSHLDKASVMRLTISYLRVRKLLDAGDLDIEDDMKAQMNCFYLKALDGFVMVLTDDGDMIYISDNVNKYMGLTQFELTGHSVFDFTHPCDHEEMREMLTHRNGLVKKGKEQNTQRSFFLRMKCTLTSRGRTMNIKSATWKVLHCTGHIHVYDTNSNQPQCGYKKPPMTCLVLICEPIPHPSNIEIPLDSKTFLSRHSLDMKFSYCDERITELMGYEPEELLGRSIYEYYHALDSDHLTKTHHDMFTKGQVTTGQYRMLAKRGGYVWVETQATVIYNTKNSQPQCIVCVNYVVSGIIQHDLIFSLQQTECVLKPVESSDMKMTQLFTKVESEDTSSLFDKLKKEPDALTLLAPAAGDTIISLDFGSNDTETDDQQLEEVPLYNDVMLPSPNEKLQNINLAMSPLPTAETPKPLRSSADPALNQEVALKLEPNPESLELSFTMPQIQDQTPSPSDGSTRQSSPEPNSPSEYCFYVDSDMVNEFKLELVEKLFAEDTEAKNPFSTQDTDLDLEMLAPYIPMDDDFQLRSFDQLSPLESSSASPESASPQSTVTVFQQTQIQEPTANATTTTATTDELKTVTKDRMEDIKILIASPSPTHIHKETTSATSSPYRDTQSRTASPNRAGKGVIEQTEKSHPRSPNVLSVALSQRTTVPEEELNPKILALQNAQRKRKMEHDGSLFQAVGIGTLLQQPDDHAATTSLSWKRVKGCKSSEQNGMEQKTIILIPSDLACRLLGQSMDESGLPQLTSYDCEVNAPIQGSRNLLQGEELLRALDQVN
Hepatocyte nuclear factor 6 (Homo sapiens), sequence (Q9UBC0 whole entry, looked up, the tested form may be a part): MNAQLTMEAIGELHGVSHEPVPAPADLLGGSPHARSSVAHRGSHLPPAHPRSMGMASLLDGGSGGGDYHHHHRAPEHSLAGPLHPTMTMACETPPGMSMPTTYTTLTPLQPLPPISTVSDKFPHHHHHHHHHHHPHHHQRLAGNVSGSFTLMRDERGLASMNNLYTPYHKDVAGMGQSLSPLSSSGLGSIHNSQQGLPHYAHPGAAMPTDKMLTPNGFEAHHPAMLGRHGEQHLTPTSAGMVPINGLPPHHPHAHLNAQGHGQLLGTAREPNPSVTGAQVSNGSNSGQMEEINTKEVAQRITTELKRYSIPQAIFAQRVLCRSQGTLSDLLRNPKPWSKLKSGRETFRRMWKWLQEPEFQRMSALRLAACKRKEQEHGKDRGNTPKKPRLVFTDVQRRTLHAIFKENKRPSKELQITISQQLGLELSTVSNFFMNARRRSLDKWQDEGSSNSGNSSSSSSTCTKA
Heat shock factor protein 1 (Homo sapiens), sequence (Q00613 whole entry, looked up): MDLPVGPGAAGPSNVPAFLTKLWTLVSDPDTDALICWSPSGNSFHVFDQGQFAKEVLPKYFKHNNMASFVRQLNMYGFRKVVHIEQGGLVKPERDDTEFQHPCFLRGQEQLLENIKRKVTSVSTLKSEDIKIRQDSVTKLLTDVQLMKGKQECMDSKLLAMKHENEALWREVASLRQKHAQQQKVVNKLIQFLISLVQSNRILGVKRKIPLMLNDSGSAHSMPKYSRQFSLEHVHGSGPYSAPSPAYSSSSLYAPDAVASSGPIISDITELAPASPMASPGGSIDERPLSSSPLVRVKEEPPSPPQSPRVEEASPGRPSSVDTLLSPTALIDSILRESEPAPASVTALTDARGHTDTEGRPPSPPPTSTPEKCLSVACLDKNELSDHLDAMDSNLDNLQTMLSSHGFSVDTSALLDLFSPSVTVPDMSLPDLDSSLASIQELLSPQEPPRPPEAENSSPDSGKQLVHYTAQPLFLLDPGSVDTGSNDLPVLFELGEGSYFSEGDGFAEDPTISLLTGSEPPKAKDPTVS
Hepatocyte nuclear factor 3-beta (Homo sapiens), sequence (Q9Y261 whole entry, looked up): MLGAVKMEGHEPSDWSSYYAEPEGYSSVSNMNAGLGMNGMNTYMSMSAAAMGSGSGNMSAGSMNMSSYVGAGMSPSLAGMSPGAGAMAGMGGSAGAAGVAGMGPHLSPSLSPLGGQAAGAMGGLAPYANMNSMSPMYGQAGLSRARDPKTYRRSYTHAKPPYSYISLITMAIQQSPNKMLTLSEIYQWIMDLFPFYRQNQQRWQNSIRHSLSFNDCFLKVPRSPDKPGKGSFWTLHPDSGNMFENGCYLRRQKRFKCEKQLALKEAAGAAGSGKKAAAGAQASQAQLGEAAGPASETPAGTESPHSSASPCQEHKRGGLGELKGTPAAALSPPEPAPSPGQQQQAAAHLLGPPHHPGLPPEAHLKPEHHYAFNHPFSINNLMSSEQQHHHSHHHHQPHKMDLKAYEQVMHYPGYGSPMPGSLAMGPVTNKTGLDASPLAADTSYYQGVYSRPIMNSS

CC(C)[C@H](C(=O)O[C@H](C#N)c1cccc(Oc2ccccc2)c1)c1ccc(Cl)cc1
inactive: [1] | [2] | [3] | [4] | [5] | [6] | [7] | [8] | [9] | [10] | [11] | [12] | [13] | [14] | [15]
active: [16] 9.24 µM

CN(C)NC(=O)CCC(=O)O
inactive: [1] | [2] | [3] | [4] | [6] | [7] | [8] | [9] | [10] | [11] | [12] | [13] | [15] | [16]

CCCOc1nn(C(=O)NS(=O)(=O)c2ccccc2C(=O)OC)c(=O)n1C
inactive: [1] | [2] | [3] | [4] | [5] | [6] | [17] | [7] | [8] | [18] | [9] | [10] | [11] | [12] | [13] | [14] | [15] | [16]

CCCOCC(=Nc1ccc(Cl)cc1C(F)(F)F)n1ccnc1
inactive: [1] | [2] | [3] | [4] | [6] | [7] | [8] | [19] | [18] | [9] | [11] | [12] | [13] | [14] | [15] | [16]

CCOP(=S)(OCC)SCCSCC
inactive: [1] | [2] | [3] | [4] | [6] | [7] | [8] | [9] | [10] | [11] | [12] | [13] | [15]
active: [18] 15.4 µM | [16] 30.5 µM

CCOC(=O)CC(SP(=O)(OC)OC)C(=O)OCC (stereo not drawn)
inactive: [1] | [2] | [3] | [4] | [6] | [17] | [7] | [8] | [19] | [18] | [9] | [11] | [12] | [13] | [15] | [16]

CNc1cnn(-c2cccc(C(F)(F)F)c2)c(=O)c1Cl
inactive: [1] | [2] | [3] | [4] | [5] | [6] | [17] | [7] | [8] | [19] | [18] | [9] | [10] | [11] | [12] | [13] | [15] | [16]
